Screening data as filed in PubChem.
Shown are actives, neighbours in structure and some others; about 3.4% of the full set was active somewhere.
NF-kB expr up: compounds increasing NF-kB expression in human neuronal cells | fold change at 12.5 µM | NF-kB reporter expression; active compounds read high | 1.6% of 190,000 active; in the data active means fold change above about 3.3
hcDAF12 agonist: activators of H. contortus DAF-12 nuclear receptor | HEK293 hcDAF-12 lit1-tk-luc reporter, luminescence; 0% DMSO, 100% Δ7-dafachronic acid | activation, % at 6.8 µM | 1.4% of 370,000 active;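 active means activation above the mean of all tested compounds plus 3 SD, cut at about 5.5% in these data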;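 further: 100% = response to 3 µM Δ7-dafachronic acid high control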
ssDAF12 agonist: activators of S. stercoralis DAF-12 nuclear receptor; HEK293 ssDAF-12/GRIP1 lit1-tk-luc reporter, luminescence; % of 3 µM dafachronic acid response; activation, % at 6.8 µM; 1% of 370,000 active; AID 652126;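 active means activation above the mean over all tested compounds plus 3 SD, cut at about 0.9% in these data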;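 further: 0% = DMSO-only wells and 100% = 3 µM delta7-dafachronic acid wells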
APP 5'UTR act: activates APP 5'UTR luciferase reporter; SH-SY5Y APP 5'UTR luciferase reporter, luminescence; zero percent = DMSO vehicle wells; activation, % at 2 µM; 1% of 190,000 active; AID 1276;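 active means activation above a set limit, based on mean plus 3 SD of controls, cut at about 140% in these data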
hgDAF-12 ag: agonists of H. glycines DAF-12 nuclear receptor | HEK293 GAL4-hgDAF12 UAS-luciferase reporter, agonist luminescence; normalized to butyrate control | activation, % at 6.8 µM | 1.8% of 370,000 active | AID 687014;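 active means activation above a cutoff set at the mean of all screened compounds plus 3 SD, cut at about 10% in these data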;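 further: 0% = DMSO wells and 100% = sodium butyrate wells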
* hit, by the source's call; · = no result given.

SMILES	NF-kB expr up	hcDAF12 agonist	ssDAF12 agonist	APP 5'UTR act	hgDAF-12 ag
COc1ccc(OCC(=O)N/N=C\c2ccco2)cc1	1.12	-0.5	-1.4	1.5	1.3
COc1ccc(Cl)cc1S(=O)(=O)N1CCN(C(=O)CSc2nc3ccccc3nc2N2CCCC2)CC1	·	-1.9	-1.5	·	-1.6
COc1ccc(C/C(C)=N/NC(=S)Nc2ccccc2F)cc1	0.72	0.8	-1.4	175.5*	6.2
O=C(Nc1cnc2ccccc2c1)c1cccnc1	3.61*	1.5	-0.3	106.3	9.0
Cn1c(C(=O)NCc2ccc3c(c2)OCO3)cc2sccc21	1.37	6.2*	-1.2	4.3	0.8
O=C(Oc1ccccc1O)c1cccc2ccccc12	3.48*	3.5	0.4	-5.2	-2.0
Cc1ccc(OC(=O)c2sc3ncn(C)c(=O)c3c2C)cc1	3.35*	1.3	-0.8	129.4	0.8
COCCCN1C(=O)[C@H](CC(=O)NCc2cccs2)[C@]2(C(=O)OC)CCCCC=C12	·	-1.4	-0.7	·	0.3
O=C(/C=C/c1ccc2c(c1)OCCO2)c1ccccc1	·	3.6	-0.5	·	11.1*
COc1cc(/C=C/c2ccc3cccc(O)c3n2)cc(OC)c1OC	·	-4.7	-1.9	·	-9.3
COc1cc(O)c(C(C)=O)c(CC(=O)O)c1	·	-1.1	0.9*	·	-2.5
CC1CC1c1ccc(/C=C(\C#N)C(=O)Nc2ccccc2Cl)o1 (stereo not drawn)	0.97	2.0	0.3	26.5	7.9
CC(=O)N1CCc2cc(Br)c(S(=O)(=O)CCC(=O)N3CCN(c4ccccn4)CC3)cc21	·	-1.4	-1.1	·	-2.1
CN1CCCN(C(=O)C2CCN(c3ncnc4c3sc3cccc(F)c34)CC2)CC1	·	1.1	-0.3	·	3.6
O=C(CNS(=O)(=O)c1ccc(Cl)s1)N1CCN(c2ccccn2)CC1	·	-2.6	-1.9	·	-2.3
COc1ccc(-c2cc3cc(OC)c(OC)cc3c(C)n2)cc1	·	-0.1	-1.1	12.5	11.3*
Cc1ccc(NC(=O)CSc2nnc(-c3cccnc3)n2Cc2ccco2)c(C)c1	·	-2.6	-1.4	·	-3.1
CC(=O)c1sc(NC(=O)c2ccc3c(c2)OCO3)nc1C	·	4.0	-0.5	·	11.6*
COc1ccc(C2=NCCn3nc4cc([N+](=O)[O-])ccc4c32)cc1	·	5.8*	-0.8	·	1.1
CCOC(=O)c1ccc(N=c2scc(C)n2CC)cc1	4.26*	0.8	-1.0	89.5	6.4
COc1cccc(OC)c1C(=O)O/N=C(\N)c1ccncc1	·	-1.9	-1.6	·	-0.9
Oc1ccc(-c2csc(-c3ccccc3)n2)cc1O	6.34*	1.4	-0.3	52.9	6.5
Cn1c(-c2ccc(CN3CCCCC3)o2)nc2ccccc21	2.42	5.8*	1.2*	·	9.2
Cc1ccc(C(=O)Nc2c3c(nn2-c2ccccc2)CS(=O)(=O)C3)cc1C	·	5.8*	-0.6	·	0.1
O=C(Nc1ncccc1Cl)c1ccc2c(c1)OCCO2	2.85	0.5	-1.9	54.8	9.7
SMILES	NF-kB expr up	hcDAF12 agonist	ssDAF12 agonist	APP 5'UTR act	hgDAF-12 ag
Nc1[nH]c(C(=O)c2ccc(Br)cc2)c(-c2ccc(Br)cc2)c1C(=O)N1CCCCC1	·	-1.7	-0.8	·	1.5
O=C(CSc1nc2ccccc2nc1N1CCCCC1)N1CCN(C(c2ccccc2)c2ccc(Cl)cc2)CC1 (stereo not drawn)	·	-0.7	-0.7	·	-1.9
O=C(OCC#CCSc1nnc(-c2ccc3ccccc3c2)o1)c1cccs1	·	4.7	-1.8	·	4.7
CCOC(=O)c1[nH]c2ccccc2c1NC(=S)Nc1ccccc1	1.2	6.0*	2.0*	28.2	6.1
COc1cc(-c2cnc3c(NC=O)cc(-c4ccc(N5CCN(C)CC5)cc4)cn23)cc(OC)c1OC	·	2.9	0.4	·	10.7*
CCOC(=O)COc1ccccc1C1Nc2ccccc2C(=O)N1c1cccc(Cl)c1 (stereo not drawn)	2.12	2.1	-1.4	60.4	12.0*
CCCc1cc(C(=O)NCc2cccs2)no1	1.54	4.2	2.0*	8.4	8.0
Cc1ccc(O)c(-c2cc(-c3cccc(F)c3)n[nH]2)c1	5.04*	5.2	0.7	43.3	8.5
COc1ccc(CCNC(=O)c2ccc(CN3CCOCC3)cc2)cc1	1.43	-1.7	-1.7	2.8	0.7
COc1ccc(OC)c(C=Nc2ccccc2-c2nc3ccccc3[nH]2)c1	1.28	2.7	0.1	38.1	12.3*
C[C@@H]1[C@@H](O)C[C@@]2(C[C@H](O)c3ccccc3O2)O[C@H]1c1ccccc1	·	0.3	-0.9	·	-0.8
C[C@H]1[C@@H](NC(=O)C2CCC2)CC[C@@]23CCCN2C(=O)CCC[C@@H]13	·	-0.1	-1.5	·	1.8
COc1ccc2c3n(nc2c1)CCN=C3c1ccc(C)cc1	·	3.2	-0.6	·	2.4
COc1ccc(-c2cc3ccc(OCC(C)=O)cc3oc2=O)cc1	·	5.8*	-0.1	·	10.5*
Cn1cccc1/C=N/NC(=O)c1ccncc1	·	6.2*	-0.8	·	-0.8
O=c1cc(-c2ccc(O)c(O)c2)oc2ccc3ccccc3c12	·	3.4	0.1	·	10.4*
COc1cc(CNc2ccc(N3CCN(C(C)=O)CC3)cc2)ccc1OCc1ccc(F)cc1	1.05	-0.8	-1.5	-1.8	11.2*
CC(COc1cccc(Br)c1)CN1CCC(C(O)(c2ccccc2)c2ccccc2)CC1 (stereo not drawn)	·	-2.4	-1.8	·	-1.7
COCCCN1CCC2(CCC(c3ccccc3)CC2)C1=O (stereo not drawn)	·	-1.2	-0.8	·	0.3
CC(C)N1CCc2c(-c3nc4ccccc4s3)csc2C1	·	-0.1	-1.4	·	5.4
CN[C@H]1C[C@H]2c3[nH]c4cccc(-c5cccc(C)c5)c4c3CCN2C(=O)[C@H]1[C@H](C)O	·	-1.4	-1.7	·	1.0
c1ccc2[nH]c(-c3cscn3)nc2c1	1.63	0.8	-0.2	21.4	11.8*
COc1ccc(Cc2c(-c3ccccc3)nc3ccc(Br)cn23)c(C)c1	·	1.2	-0.3	·	13.1*
CN(CCO)c1ccc2c(c1)Oc1ccccc1CN(Cc1cn(Cc3ccc(F)cc3)nn1)S2(=O)=O	·	-1.8	0.1	·	-0.1
NC(=O)C1CCN(C(=O)CCc2nc3ccccc3c(=O)[nH]2)CC1	1.01	-0.4	-1.1	9.1	-2.0
SMILES	NF-kB expr up	hcDAF12 agonist	ssDAF12 agonist	APP 5'UTR act	hgDAF-12 ag
O=C(NCCc1ccccc1)OCc1cn(-c2ccc(Cl)cc2)nn1	·	2.6	-1.2	·	2.9
Cc1ccc2nc(C3CCCCC3)[nH]c2c1	·	2.3	0.0	·	11.6*
Cc1csc2ncc(C(=O)NCCC(c3ccccc3)c3ccccc3)c(=O)n12	·	-1.5	-1.4	·	-1.6
COCCOC(=O)c1[nH]c2c(c1C)C(=O)CC(c1ccc(F)cc1)C2 (stereo not drawn)	1.79	-2.6	-1.6	16.2	2.2
CCCCCCCCN1CCS(=O)(=O)N(Cc2ccc(Cl)cc2)C(C(=O)OC)C1 (stereo not drawn)	·	0.2	-1.2	·	-1.7
CCc1ccc(CCNC(=O)OCCCN2CCC3(CCC(c4ccccc4)CC3)C2=O)cc1 (stereo not drawn)	·	-2.2	-1.7	·	-5.7
CCOc1ccc(-n2c(SCc3ccc(C#N)cc3)nnc2-c2ccco2)cc1	·	-2.0	-1.2	·	0.2
COc1cccc(C(=O)n2ccc3ccc(-c4ccc5ccn(Cc6ccc(C#N)cc6)c5c4)cc32)c1	·	-0.1	-1.3	·	3.0
CCOC(=O)CNC(=O)N(C)[C@H]1C[C@H]2c3[nH]c4c(-c5cccc(C)c5)cccc4c3CCN2C(=O)[C@H]1[C@H](C)O	·	-1.2	-1.9	·	-3.9
